In PubChem BioAssay (EPA / NIEHS):
Inconclusive results are not listed. Calls of active or inactive are those of the source. Rule for the calls: active = hit-call score of the fitted dose curve at least 0.9, where 1 is the maximum; inconclusive = response in the unintended direction; inactive = score below 0.9.

Target: Oxysterols receptor LXR-alpha (Homo sapiens) (UniProt Q13133)
Assay: ATG_LXRa_TRANS: Attagene TRANS-FACTORIAL HepG2 Assay for human Liver X Receptor alpha (LXRa) (AID 2282980)
Details: HepG2 Attagene TRANS reporter, LXRa transactivation
Experimental: ATG_TRANS is a cell-based, multiplexed-readout assay that uses HepG2, a human liver cell line, with measurements taken at 24 hours after chemical dosing in a 24-well plate.ATG_LXRa_TRANS is one of 30 assay component(s) measured or calculated from the ATG_TRANS assay. It is designed to make measurements of mRNA induction, a form of inducible reporter, as detected with fluorescence intensity signals by Reverse transcription polymerase chain reaction (RT-PCR) and Capillary electrophoresis technology.Data from the assay component ATG_LXRa_TRANS was analyzed into 1 assay endpoint. This assay endpoint, ATG_LXRa_TRANS, was analyzed in the positive analysis fitting direction relative to DMSO as the negative control and baseline of activity. Using a type of inducible reporter, measures of mRNA for gain-of-signal activity can be used to understand the reporter gene at the transcription factor-level as they relate to the gene NR1H3. Furthermore, this assay endpoint can be referred to as a primary readout, because this assay has produced multiple assay endpoints where this one serves a reporter gene function. To generalize the intended target to other relatable targets, this assay endpoint is annotated to the nuclear receptor intended target family, where the subfamily is non-steroidal.
Human liver HepG2 cells are transiently transfected with multiple reporter transcription units (MRTUs) in 6-well plates using FuGene 6 reagent (Roche; 3 ml FuGene/1 mg DNA). The MRTU constructs are regulated by a cis-regulating element (promoter). […] A major difference between the CIS and TRANS system is that in CIS activities of endogenous TFs are measured, whereas the TRANS assay evaluates changes in activities of exogenous, chimeric NR-Gal4 proteins. […] At the end of 24 hour incubation, total RNA was isolated using TriZol reagent (Invitrogen). The isolated RNA is then reverse-transcribed using oligo(dT) primer and Mo-MLV reverse transcriptase (Invitrogen) with DNAse I (Ambion) treatment for 30 min. The one-tenth of the produced cDNA was amplified by PCR using Taq DNA polymerase (Invitrogen) and two reporter sequence-specific primers. The PCR products were fluorescently labeled by primer extension with 6-arboxyfluorescein (6-FAM) 5'-labeled reporter sequence-specific primer (2 min at 95 C, 20 s at 68 C and 10 min at 72 C) and these products were digested with 5U of HpaI (New England Biolabs) for 2h at 37 C. The fragments were purified using Qiaquick PCR columns (Qiagen), analyzed on an ABI 3130xL genetic analyzer (Applied Biosystems) with peak positions identified by using a set of X-rhodamine (ROX)-labeled MapMarker1000 molecular weight standards (BioVentures). The raw capillary electrophoresis data was processed using Attagraph software (Attagene).

Chain of Oxysterols receptor LXR-alpha (Homo sapiens) (Q13133 whole entry, looked up): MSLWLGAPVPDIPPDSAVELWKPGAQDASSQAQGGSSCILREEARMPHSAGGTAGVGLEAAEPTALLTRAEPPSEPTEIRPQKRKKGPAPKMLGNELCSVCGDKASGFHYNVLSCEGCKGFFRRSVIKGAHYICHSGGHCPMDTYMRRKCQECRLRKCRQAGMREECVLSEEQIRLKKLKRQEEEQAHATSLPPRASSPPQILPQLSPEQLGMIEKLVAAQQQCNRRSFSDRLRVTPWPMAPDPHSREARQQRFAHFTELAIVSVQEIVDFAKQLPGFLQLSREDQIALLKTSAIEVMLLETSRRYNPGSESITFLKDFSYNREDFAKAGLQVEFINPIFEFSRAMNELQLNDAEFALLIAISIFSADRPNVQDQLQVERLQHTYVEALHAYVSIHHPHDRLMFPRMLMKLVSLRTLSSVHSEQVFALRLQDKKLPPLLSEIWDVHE

| Compound | outcome | AC50 |
| --- | --- | --- |
| CCCCCCCCCCCCc1ccccc1 | inactive |  |
| C1N2CN3CN1CN(C2)C3 | inactive |  |
| O=C(NS(=O)(=O)/C=C/c1ccccc1)c1ccc(F)cc1Cl | inactive |  |
| COCCOc1cc2cc(C(=O)NC3CCN(C(C)C)CC3)n(CC(=O)Nc3ccc(Cl)cn3)c2cn1 | inactive |  |
| CCC(C)(C)C(=O)O[C@H]1C[C@@H](C)C=C2C=C[C@H](C)[C@H](CC[C@@H]3C[C@@H](O)CC(=O)O3)[C@H]21 | inactive |  |
| COC(=O)c1ccccc1O |  | 25.8 µM (active) |
| CCN(C(=O)c1cc(C)cc(OC[C@H](C)Nc2ccncc2)c1)C(C)C |  | 0.486 µM (active) |
| COc1ccc(/C=C/S(=O)(=O)NC(=O)c2ccc(C)cc2Cl)cc1 | inactive |  |
| COc1cccc(-c2ccc(/C=C\CN3CCCCCC3)cc2Cl)c1 | inactive |  |
| CC/C(=C\C(=N/O)C(N)=O)C(C)[N+](=O)[O-] (stereo not given) | inactive |  |
| CNCc1ccc(NC(=O)c2c[nH]c3c2C(=O)CCC3)cc1 | inactive |  |
| O=C(OC[C@H]1O[C@@H](OC(=O)c2cc(O)c(O)c(OC(=O)c3cc(O)c(O)c(O)c3)c2)[C@H](OC(=O)c2cc(O)c(O)c(OC(=O)c3cc(O)c(O)c(O)c3)c2)[C@@H](OC(=O)c2cc(O)c(O)c(OC(=O)c3cc(O)c(O)c(O)c3)c2)[C@@H]1OC(=O)c1cc(O)c(O)c(OC(=O)c2cc(O)c(O)c(O)c2)c1)c1cc(O)c(O)c(OC(=O)c2cc(O)c(O)c(O)c2)c1 | inactive |  |
| Nc1nc2ncc(CNc3ccc(C(=O)N[C@@H](CCC(=O)O)C(=O)O)cc3)nc2c(=O)[nH]1 | inactive |  |
| Cn1cnc([N+](=O)[O-])c1Sc1ncnc2nc[nH]c12 | inactive |  |
| COc1ccc(-n2nc(C(F)F)cc2-c2ccc(S(C)=O)cc2)cc1 (stereo not given) | inactive |  |
| COCCOCCOCCOC | inactive |  |
| CCc1cc(SCc2sc(-c3ccc(C(F)(F)F)cc3)nc2CN2CCN(c3ccc(OC)cc3)CC2)ccc1OCC(=O)O | inactive |  |
| CCOC(=O)CC(CC(=O)OCC)(OC(C)=O)C(=O)OCC | inactive |  |
| CC(C)=CCCC(C)=CC=O | inactive |  |
| O=C(CCCCCCCCc1cccnc1)N1CCC(C=C(c2ccccc2)c2ccccc2)CC1 | inactive |  |

| Compound | outcome | AC50 |
| --- | --- | --- |
| CC(O)CN(CCN(CC(C)O)CC(C)O)CC(C)O (stereo not given) | inactive |  |
| O=C1OC(=O)C2C3C=CC(C3)C12 (stereo not given) | inactive |  |
| CN(C)c1ccc(N=NS(=O)(=O)O)cc1 | inactive |  |
| Cc1[nH]cnc1C[C@H]1CCc2c(C)c3ccccc3n2C1=O | inactive |  |
| CCCCCCc1ccc(O)cc1O | inactive |  |
| O=C1CCCCCN1 | inactive |  |
| Cn1c(=O)cc(Oc2ccc(F)cc2F)c2cnc(NCC(C)(C)O)nc21 | inactive |  |
| O=P(OC(CCl)CCl)(OC(CCl)CCl)OC(CCl)CCl | inactive |  |
| O=C(O)c1cccc(N(Cc2cccnc2)c2ccc(OC(F)F)c(OC(F)F)c2)c1 | inactive |  |
| C=CCCCCCCCCC(=O)O | inactive |  |
| CCCCC(CC)COC(=O)c1ccc(C(=O)OCC(CC)CCCC)cc1 (stereo not given) | inactive |  |
| Cc1ccc(S(=O)(=O)O)cc1C | inactive |  |
| CC[C@H](C)C(=O)O[C@H]1C[C@@H](C)C=C2C=C[C@H](C)[C@H](CC[C@@H]3C[C@@H](O)CC(=O)O3)[C@H]21 | inactive |  |
| O=C1CCC(N2C(=O)c3ccccc3C2=O)C(=O)N1 (stereo not given) | inactive |  |
| O=c1n(CC2CO2)c(=O)n(CC2CO2)c(=O)n1CC1CO1 (stereo not given) | inactive |  |
| COC(=O)c1c(Cl)c(Cl)c(C(=O)OC)c(Cl)c1Cl | inactive |  |
| CCCN(C1CCN(C(=O)C2CCNCC2)CC1)[C@@H]1CCc2ccc(OC)cc2C1 | inactive |  |
| O=C(O)c1cc(N=Nc2ccc(S(=O)(=O)Nc3ccccn3)cc2)ccc1O | inactive |  |
| CCCCC(CC)COC(=O)CCCCCCCCC(=O)OCC(CC)CCCC (stereo not given) | inactive |  |
| CC(C)CCCCCCCOC(=O)CCCCC(=O)OCCCCCCCC(C)C | inactive |  |
